The values that follow come from PubChem BioAssay.

In assay [1] the test system is PRMT1 (protein arginine N-methyltransferase 1). The assay is described as follows: PRMT1 binders on small-molecule microarrays, primary screen, biochemical, small-molecule microarray, 635 nm fluorescence (AID 1088).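 Further: binding of Prmt1 protein to compounds spotted on small-molecule microarray slides.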 The conditions noted are these: small-molecule microarray binding, higher = more signal.
Assay [2] in a line: yeast growth modulation, basal conditions, primary screen, YJM789 clinical isolate, OD600, 24 h (AID 1089).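 Further: growth of clinical yeast isolate S. cerevisiae YJM 789 seeded 1000 cells per well; test concentration not given here.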 The following applies: S. cerevisiae YJM789 growth, higher = more signal, called active from +8 up or from −8 down.
Assay [3] can be described thus: fission yeast growth modulation, primary screen, strain 972, OD600, 24 h, no modulator (AID 1090).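 Further: basal condition with compound alone and no growth modifier present; test concentration not given here.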 The conditions noted are these: S. pombe 972 growth, higher = more signal, called active from +8 up or from −8 down.
The nature of assay [4]: S. cerevisiae growth modulation with rapamycin, primary screen, strain BY4716, OD600, 96 h (AID 1091). Further: test concentration not given here. The following applies: higher = more signal, called active from +8 up or from −8 down.
Assay [5] deals with Torsin-1A-interacting protein 2 (Homo sapiens) (UniProt Q8NFQ8). Nature of the assay: LULL1 binders on small-molecule microarray, primary screen, cell lysate, human LULL1 lysate, 635/667 nm fluorescence (AID 1092).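 Further: probe is lysate of COS7 cells overexpressing human LULL1; score merges per-feature 667 nm fluorescence with signal-to-noise.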 The following applies: hLULL1 lysate binding, 635 nm fluorescence, higher = more signal.
Chain of Torsin-1A-interacting protein 2 (Homo sapiens) (Q8NFQ8 whole entry, looked up): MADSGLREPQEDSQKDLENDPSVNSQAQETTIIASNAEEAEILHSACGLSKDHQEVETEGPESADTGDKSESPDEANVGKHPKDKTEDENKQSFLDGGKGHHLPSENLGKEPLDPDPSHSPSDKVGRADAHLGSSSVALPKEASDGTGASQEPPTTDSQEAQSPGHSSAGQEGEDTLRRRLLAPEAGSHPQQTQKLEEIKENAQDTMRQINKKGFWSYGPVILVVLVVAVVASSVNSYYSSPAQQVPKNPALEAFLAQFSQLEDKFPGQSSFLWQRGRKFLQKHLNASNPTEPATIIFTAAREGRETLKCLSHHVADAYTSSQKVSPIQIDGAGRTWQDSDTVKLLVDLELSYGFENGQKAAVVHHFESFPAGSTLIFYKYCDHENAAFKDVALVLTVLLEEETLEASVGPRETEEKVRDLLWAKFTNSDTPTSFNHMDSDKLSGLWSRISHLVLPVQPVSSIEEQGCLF
Assay [6] in a line: E. coli growth modulation, two-sided OD650, primary screen, E. coli filamentation project, strain DRC41, 24 h (AID 1093).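 Further: MC1000 strain lacking acrAB efflux and sulA so SOS filamentation is blocked; test concentration not given here.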 The following applies: OD650, 24 h, higher = more signal, called active from +8 up or from −8 down.
Assay [7] in a line: small-molecule microarray binders of probe aLefty2, primary screen, biochemical, biotinylated probe, 635/667 nm fluorescence (AID 1094).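 Further: score merges spot fluorescence near 667 nm with spot signal-to-noise ratio.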 The following applies: higher = more signal.
The test system of assay [8] is Noggin (protein binding on small-molecule microarray). Nature of the assay: Noggin binders on small-molecule microarray, primary screen, biochemical, 635/667 nm fluorescence (AID 1095).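 Further: score merges 667 nm feature fluorescence with signal to noise over triplicate slides.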 The conditions noted are these: 635 nm fluorescence, higher = more signal.
Assay [9] has as its target Neurogenic locus notch homolog protein 3 (Homo sapiens) (UniProt Q9UM47). The assay is described as follows: NOTCH3 binders on small-molecule microarray, primary screen, biochemical, 635/667 nm fluorescence (AID 1096). The conditions noted are these: NOTCH3 binding, 635 nm fluorescence, higher = more signal.
The nature of assay [10]: small-molecule microarray binders of probe aEGFR, primary screen, biochemical, biotinylated probe, 635/667 nm fluorescence (AID 1097).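 Further: probe is a biotinylated anti-EGFR antibody binding compounds printed on slides; score combines fluorescence near 667 nm and signal to noise of each spot.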 The conditions noted are these: higher = more signal.
Assay [11] deals with Plasmodium falciparum Sir2 (PF13_0152, Sir2A). The assay is described as follows: pfSir2 binders on small-molecule microarrays, primary screen, biochemical, small-molecule microarray, 635 nm fluorescence (AID 1098).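 Further: score merges spot fluorescence intensity with its signal-to-noise ratio.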 The following applies: small-molecule microarray binding, fluorescence 635 nm; higher = more signal.
Assay [12] is described as follows: small-molecule microarray binders of probe aDKK1, primary screen, biochemical, biotinylated probe, 635/667 nm fluorescence (AID 1099).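 Further: score merges 667nm spot fluorescence with signal to noise across triplicate slides; reference of the scale not given here.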 The conditions noted are these: higher = more signal.
Assay [13] is described as follows: small-molecule microarray binders of probe aCHRDL2, primary screen, biochemical, biotinylated probe, 635/667 nm fluorescence (AID 1100). The conditions noted are these: higher = more signal.
Assay [14] can be described thus: splicing luciferase reporter signal modulators, primary screen, spliceosome inhibition project, cell-based, HEK293, splice +/- reporter (AID 1101).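 Further: HEK293 cells carrying a splicing-competent luciferase reporter gene; test concentration not given here.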 The following applies: luminescence, 24 h, higher = more signal, called active from +8 up or from −8 down. Background: Reporter assays use an easily measured gene product as a stand-in for the process of interest.
Assay [15] concerns the target Fibroblast growth factor 10 (Homo sapiens) (UniProt O15520). Nature of the assay: FGF10 binders on small-molecule microarrays, primary screen, biochemical, small-molecule microarray, 635 nm fluorescence (AID 1102). The conditions noted are these: FGF10 binding, fluorescence 635 nm, higher = more signal.
The test system of assay [16] is glycogen synthase kinase-3 (GSK3A per assay name; protocol says GSK3B). Nature of the assay: GSK3 binders on small-molecule microarrays, primary screen, biochemical, small-molecule microarray, 635 nm fluorescence, GSK3A (AID 1103). Further: the record names both GSK3A and GSK3B. The conditions noted are these: small-molecule microarray binding, fluorescence 635 nm; higher = more signal.
The target in assay [17] is Epidermal growth factor receptor (Homo sapiens) (UniProt P00533). Nature of the assay: EGFR binders on small-molecule microarrays, primary screen, biochemical, small-molecule microarray, 635 nm fluorescence (AID 1104).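 Further: score merges 667 nm emission intensity with spot signal to noise over triplicate slides.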 The conditions noted are these: EGFR binding, higher = more signal.
Chain of Epidermal growth factor receptor (Homo sapiens) (P00533 whole entry, looked up): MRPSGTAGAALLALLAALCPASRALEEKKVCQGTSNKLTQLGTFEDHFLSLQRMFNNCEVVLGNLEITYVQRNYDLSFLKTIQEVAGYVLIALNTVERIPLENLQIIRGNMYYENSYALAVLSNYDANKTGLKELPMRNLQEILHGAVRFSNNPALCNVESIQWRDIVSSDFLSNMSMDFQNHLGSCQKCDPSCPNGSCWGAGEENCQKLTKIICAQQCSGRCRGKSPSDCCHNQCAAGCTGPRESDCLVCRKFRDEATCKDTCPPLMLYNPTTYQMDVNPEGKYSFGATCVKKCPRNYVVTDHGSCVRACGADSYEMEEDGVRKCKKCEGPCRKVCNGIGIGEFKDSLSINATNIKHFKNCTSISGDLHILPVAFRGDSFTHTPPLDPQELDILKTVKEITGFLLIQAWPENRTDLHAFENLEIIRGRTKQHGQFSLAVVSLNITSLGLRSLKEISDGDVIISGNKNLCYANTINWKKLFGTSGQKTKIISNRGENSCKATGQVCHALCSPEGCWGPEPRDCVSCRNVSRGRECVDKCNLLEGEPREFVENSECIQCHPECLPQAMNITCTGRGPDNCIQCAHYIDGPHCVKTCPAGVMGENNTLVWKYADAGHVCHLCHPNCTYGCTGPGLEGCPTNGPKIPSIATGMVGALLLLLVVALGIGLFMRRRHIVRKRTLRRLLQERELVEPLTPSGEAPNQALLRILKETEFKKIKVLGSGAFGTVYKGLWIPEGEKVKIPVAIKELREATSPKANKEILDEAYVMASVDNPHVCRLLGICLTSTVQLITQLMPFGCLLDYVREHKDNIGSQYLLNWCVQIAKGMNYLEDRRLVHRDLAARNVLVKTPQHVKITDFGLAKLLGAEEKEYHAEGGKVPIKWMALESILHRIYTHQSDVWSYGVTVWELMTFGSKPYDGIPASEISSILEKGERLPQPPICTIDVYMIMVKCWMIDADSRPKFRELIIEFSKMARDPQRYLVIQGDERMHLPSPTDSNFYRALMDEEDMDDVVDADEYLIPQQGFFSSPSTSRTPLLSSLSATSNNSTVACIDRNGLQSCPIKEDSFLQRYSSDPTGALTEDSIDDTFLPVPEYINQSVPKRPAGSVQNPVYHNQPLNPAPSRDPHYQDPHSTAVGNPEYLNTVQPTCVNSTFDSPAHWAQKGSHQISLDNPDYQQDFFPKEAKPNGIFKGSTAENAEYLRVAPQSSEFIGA
Assay [18] has as its target Follistatin-related protein 3 (Homo sapiens) (UniProt O95633). The assay is described as follows: FSTL3 binders on small-molecule microarrays, primary screen, biochemical, small-molecule microarray, 635 nm fluorescence (AID 1105).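 Further: score merges emission near 667 nm and signal to noise per printed spot across three slides.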 The following applies: FSTL3 binding, higher = more signal.
The target in assay [19] is Dickkopf-related protein 1 (Homo sapiens) (UniProt O94907). The assay is described as follows: DKK1 binders on small-molecule microarrays, primary screen, biochemical, small-molecule microarray, 635 nm fluorescence scan (AID 1106).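 Further: score merges emission near 667 nm with signal to noise over three replicate slides.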 The conditions noted are these: DKK1 binding, higher = more signal.
Chain of Dickkopf-related protein 1 (Homo sapiens) (O94907 whole entry, looked up): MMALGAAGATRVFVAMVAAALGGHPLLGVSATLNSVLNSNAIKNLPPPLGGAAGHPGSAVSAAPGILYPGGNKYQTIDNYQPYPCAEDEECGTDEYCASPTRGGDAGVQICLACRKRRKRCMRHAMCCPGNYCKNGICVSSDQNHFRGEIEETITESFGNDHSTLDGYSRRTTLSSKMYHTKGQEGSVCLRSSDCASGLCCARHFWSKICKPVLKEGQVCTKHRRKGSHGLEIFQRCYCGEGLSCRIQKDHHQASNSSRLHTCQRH
For assay [20], the system named is Inhibin beta A chain (activin A). The assay is described as follows: INHBA (activin A) binders on microarrays, primary screen, biochemical, small-molecule microarray, 635 nm fluorescence scan (AID 1107).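 Further: mouse activin A protein probed at 4.33 µg/mL on printed slides; score merges bound-protein fluorescence near 667 nm with spot signal-to-noise.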 The following applies: small-molecule microarray binding, higher = more signal.

Activity calls are given as the source filed them.

Chain of Follistatin-related protein 3 (Homo sapiens) (O95633 whole entry, looked up): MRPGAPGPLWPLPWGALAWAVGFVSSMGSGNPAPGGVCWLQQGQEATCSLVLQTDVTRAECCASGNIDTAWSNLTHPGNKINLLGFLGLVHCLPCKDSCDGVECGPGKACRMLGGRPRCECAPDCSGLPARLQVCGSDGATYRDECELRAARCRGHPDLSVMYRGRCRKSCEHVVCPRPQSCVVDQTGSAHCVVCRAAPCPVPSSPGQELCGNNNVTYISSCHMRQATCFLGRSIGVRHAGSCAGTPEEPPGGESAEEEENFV
Chain of Fibroblast growth factor 10 (Homo sapiens) (O15520 whole entry, looked up): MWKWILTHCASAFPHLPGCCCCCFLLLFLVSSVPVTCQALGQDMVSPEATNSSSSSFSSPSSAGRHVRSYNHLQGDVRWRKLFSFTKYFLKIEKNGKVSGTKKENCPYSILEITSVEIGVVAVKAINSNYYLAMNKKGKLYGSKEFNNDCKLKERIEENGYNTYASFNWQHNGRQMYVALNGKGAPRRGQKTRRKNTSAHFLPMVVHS
Chain of Neurogenic locus notch homolog protein 3 (Homo sapiens) (Q9UM47 whole entry, looked up): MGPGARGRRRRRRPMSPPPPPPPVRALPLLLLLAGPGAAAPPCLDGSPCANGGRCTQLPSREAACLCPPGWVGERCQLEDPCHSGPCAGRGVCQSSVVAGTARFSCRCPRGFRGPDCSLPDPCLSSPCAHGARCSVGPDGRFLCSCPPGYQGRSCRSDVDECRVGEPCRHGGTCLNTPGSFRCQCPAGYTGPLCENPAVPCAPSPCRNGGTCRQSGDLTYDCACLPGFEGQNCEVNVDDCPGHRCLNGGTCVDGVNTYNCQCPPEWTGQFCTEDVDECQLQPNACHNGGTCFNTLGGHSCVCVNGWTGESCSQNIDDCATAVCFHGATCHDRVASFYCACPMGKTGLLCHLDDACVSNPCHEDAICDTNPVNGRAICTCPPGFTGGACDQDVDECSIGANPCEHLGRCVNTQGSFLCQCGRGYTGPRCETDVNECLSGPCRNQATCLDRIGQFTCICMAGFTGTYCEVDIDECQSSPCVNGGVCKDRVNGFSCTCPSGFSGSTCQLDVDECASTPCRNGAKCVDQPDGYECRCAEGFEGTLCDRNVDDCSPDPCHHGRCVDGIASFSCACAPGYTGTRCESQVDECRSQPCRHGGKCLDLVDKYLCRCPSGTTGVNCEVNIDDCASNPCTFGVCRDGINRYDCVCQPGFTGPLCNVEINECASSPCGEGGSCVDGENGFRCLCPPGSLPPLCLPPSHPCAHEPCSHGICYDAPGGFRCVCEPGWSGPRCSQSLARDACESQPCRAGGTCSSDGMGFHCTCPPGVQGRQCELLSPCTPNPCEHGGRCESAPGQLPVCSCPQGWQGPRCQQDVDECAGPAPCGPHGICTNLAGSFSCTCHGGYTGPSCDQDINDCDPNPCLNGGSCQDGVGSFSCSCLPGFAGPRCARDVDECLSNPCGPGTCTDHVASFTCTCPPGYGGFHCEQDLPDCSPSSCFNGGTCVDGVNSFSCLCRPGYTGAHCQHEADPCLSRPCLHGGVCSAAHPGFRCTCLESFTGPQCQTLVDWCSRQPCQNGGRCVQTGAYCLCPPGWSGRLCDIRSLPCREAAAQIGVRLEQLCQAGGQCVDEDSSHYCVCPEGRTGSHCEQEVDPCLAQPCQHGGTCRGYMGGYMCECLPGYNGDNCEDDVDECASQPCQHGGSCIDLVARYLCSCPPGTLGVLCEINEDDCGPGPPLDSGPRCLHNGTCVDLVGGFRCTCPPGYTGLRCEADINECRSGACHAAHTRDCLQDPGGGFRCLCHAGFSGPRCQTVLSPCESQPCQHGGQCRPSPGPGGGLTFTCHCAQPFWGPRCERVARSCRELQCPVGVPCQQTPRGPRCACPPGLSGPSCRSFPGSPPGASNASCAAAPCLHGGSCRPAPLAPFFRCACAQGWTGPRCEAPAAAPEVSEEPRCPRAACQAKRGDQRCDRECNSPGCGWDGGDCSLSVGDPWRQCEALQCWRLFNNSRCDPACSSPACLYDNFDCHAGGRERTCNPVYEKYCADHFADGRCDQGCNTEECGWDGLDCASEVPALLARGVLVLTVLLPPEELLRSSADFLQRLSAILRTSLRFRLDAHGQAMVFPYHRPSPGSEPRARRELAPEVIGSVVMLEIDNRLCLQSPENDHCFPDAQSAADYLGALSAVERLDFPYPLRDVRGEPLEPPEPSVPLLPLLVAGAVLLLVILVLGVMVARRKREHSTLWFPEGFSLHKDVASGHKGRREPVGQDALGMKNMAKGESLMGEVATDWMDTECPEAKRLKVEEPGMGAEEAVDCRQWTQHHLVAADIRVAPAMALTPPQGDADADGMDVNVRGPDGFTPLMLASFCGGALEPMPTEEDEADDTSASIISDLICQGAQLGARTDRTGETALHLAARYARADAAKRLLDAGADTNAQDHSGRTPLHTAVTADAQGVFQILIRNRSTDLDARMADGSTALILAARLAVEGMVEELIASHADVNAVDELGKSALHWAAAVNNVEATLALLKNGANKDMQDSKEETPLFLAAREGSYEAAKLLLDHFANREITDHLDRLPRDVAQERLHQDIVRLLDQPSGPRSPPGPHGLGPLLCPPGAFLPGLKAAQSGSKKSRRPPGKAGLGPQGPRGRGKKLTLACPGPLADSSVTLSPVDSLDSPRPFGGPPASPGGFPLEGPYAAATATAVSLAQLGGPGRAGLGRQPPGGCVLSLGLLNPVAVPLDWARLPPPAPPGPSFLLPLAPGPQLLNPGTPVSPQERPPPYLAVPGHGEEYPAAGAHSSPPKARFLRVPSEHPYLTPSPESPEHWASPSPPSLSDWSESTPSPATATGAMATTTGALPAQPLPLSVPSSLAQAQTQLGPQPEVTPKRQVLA

Regarding `COC(=O)[C@@]1(Cc2ccc(F)cc2)[C@H]2c3cc(C(=O)N(C)C)n(CCN4CCOCC4)c3C[C@H]2CN1C(=O)c1ccccc1`, the composite z-score in assay [1] was 0.101; in assay [5] it was 2.5; in assay [7], 0.246; in [8] it was -0.539; in [9] it was 0.417; in assay [10] it was 0.865. The composite z-score in assay [11] is 0.756; in assay [12], 1.72; in assay [13], 0.868; in assay [15], 1.03; in assay [16] it was 1.12; in [17], 0.045. For the same compound, the composite z-score in assay [18] is -0.265; in [19], -0.431; in assay [20] it was 0.84. Also, the z-score was 0.218 (inactive) in [2]; 0.323 (inactive) in [3]; 0.0727 (inactive) in assay [4]; 0.176 (inactive) in assay [6]; -0.575 (inactive) in [14].
`C=CCNC(=O)[C@@H]1[C@H]2C(=O)O[C@H](c3ccccc3)[C@H](c3ccccc3)N2[C@H](c2ccc(O)cc2)[C@@]12C(=O)Nc1ccc(C#CC3(O)CCCCCC3)cc12`: the composite z-score in [1] was 0.994; in [5], 1.57; in assay [7], -0.113; in assay [8] it was 0.553; in [9], -0.0051; in assay [10], -0.013. The composite z-score in assay [11] is 1.1; in assay [12], -0.0065; in assay [13] it was -0.0122; in assay [15], 0.746; in [16], -0.206; in assay [17] it was 0.348. Also, the composite z-score was 0.196 in [18], 0.446 in assay [19] and -0.195 in assay [20]. Moreover, the z-score in assay [2] is 0.154 (inactive); in assay [3], 0.0674 (inactive); in [4], 0.0489 (inactive); in [6], -0.447 (inactive); in [14] it was 0.405 (inactive).
On to `CC(C)(C)OC(=O)CC[C@]1(C(=O)N2CCOCC2)N=C(c2ccc(OCCCO)cc2)O[C@H]1c1ccccc1CN=[N+]=[N-]`, for which the composite z-score in [1] is 1.55; in assay [5] it was 3.32; in assay [7], -0.127; in assay [8], 1.79; in assay [9] it was 0.725; in assay [10], -0.044. For the same compound, the composite z-score in assay [11] is 1.61; in assay [12] it was 0.528; in [13] it was 0.885; in assay [15], 1.4; in assay [16] it was 1.32; in assay [17], -0.0261. Moreover, the composite z-score in assay [18] is 1.08; in assay [19], -0.0465; in [20], 0.543. Further, the z-score in [2] was -0.673 (inactive); in assay [3] it was 0.306 (inactive); in assay [4], -0.611 (inactive); in assay [6], -0.798 (inactive); in assay [14], -0.371 (inactive).
As for `CC(C)[C@@H](C(=O)O)n1cc(-c2ccccc2)nn1`, the composite z-score in assay [1] is 0.0283; in assay [5] it was 1.19; in [7] it was -0.0623; in assay [8], 0.192; in assay [9] it was 0.938; in assay [10] it was 0.125. For the same compound, the composite z-score in assay [11] came out at 0.377; in assay [12], 0.824; in assay [13], 0.69; in [15], 0.737; in assay [16], 1.27; in assay [17] it was 0.262. Further, the composite z-score in assay [18] is 0.256; in assay [19], 0.0435; in assay [20] it was 0.48. In addition, the z-score in assay [2] is -0.0149 (inactive); in assay [3] it was -0.0883 (inactive); in assay [4] it was -0.244 (inactive); in [6], -1.44 (inactive); in assay [14] it was 0.317 (inactive).
Turning to `O=c1cccc(-c2ccccc2C(F)(F)F)o1`, the composite z-score in assay [1] is -0.205; in assay [5], 1.08; in [7] it was 0.659; in assay [8], -0.798; in assay [9], -0.85; in assay [10], 0.323. For the same compound, the composite z-score in assay [11] is -0.722; in assay [12] it was 1.15; in [13], 0.567; in assay [15], -0.382; in assay [16] it was -0.363; in assay [17], -0.955. The figures for the composite z-score in [18], in assay [19] and in [20] were -0.722, -0.469 and 1.11, respectively. The z-score in assay [2] was -0.35 (inactive); in assay [3], -0.392 (inactive); in assay [4] it was 0.591 (inactive); in assay [6], -0.582 (inactive); in assay [14], 0.756 (inactive).
